The record followed here is PubChem BioAssay AID463173 (ICCB-Longwood Screening Facility, Harvard Medical School, 2010).

The campaign covered roughly 52,000 compounds. About 1,700 (3.3%) were called active. The full list was thinned out, with actives kept by preference. Values without a mark were called inactive. Rule as the data show it: active = survival mostly below about 52% (no sharp cut-off); inactive = mostly above about 56%.

This test relates to Wild type. Briefly: growth inhibition of S. aureus wild type versus tarO mutant, primary screen, teichoic acid synthesis inhibitors, RN4220, OD600 (AID 463173). Conditions: S. aureus RN4220 wild type/DeltatarO growth, OD600, 18 h, active compounds read low, screened at 18.75 µg/mL (by protocol).
Turning to `Cc1ccc(OCC(=O)N(Cc2ccc(N(C)C)cc2)CC2CCCO2)cc1C` (centres undefined), the survival is 82%. As for `Cc1ccc(CNC(=O)C(C)n2ccc3cc(S(=O)(=O)N4CCCC4)ccc32)cc1` (centres undefined), the figure is 66%. As for `COc1ccc(NC(=O)CSc2nc(-c3ccc(OC)c(OC)c3)[nH]c2-c2ccc(C)cc2)cc1`, the figure is 139%; as for `COc1ccc(S(=O)(=O)N(CCc2ccccc2)CC(=O)NCc2ccc(C)cc2)cc1`, 67%; as for `CCOc1ccc(Nc2nn(-c3ccc(OC(F)(F)F)cc3)nc2C(C)=O)cc1`, 123%. Take `CCOc1ccccc1NC(=O)Cn1c(=O)n(-c2ccccc2)c(=O)c2c1c1cc(C)ccc1n2C`: the survival was 84%. As for `CSc1ccc(CCNC(=O)CCc2c(C)nc3ncnn3c2C)cc1`, the figure is 71%; as for `CCCS(=O)(=O)c1ncc(Cl)c(C(=O)Nc2scc(-c3ccccc3)c2C(=O)OCC)n1`, 4% (active). As for `Cc1cccc(-n2c(C)nc3cc(C(=O)NCCC4=CCCCC4)ccc32)c1`, the figure is 73%.

On to `Cc1cccc(S(=O)(=O)Nc2cccc(-c3ccc(N4CCCCC4)nn3)c2)c1`, for which the survival was 69%. As for `Cc1ccc(NC(=O)CN2CCCN(Cc3ccccc3Cl)S2(=O)=O)c(C)c1`, the figure is -1% (active); as for `Cc1nn(C(=O)c2ccccc2F)c(C)c1S(=O)(=O)N1CCOCC1`, 66%; as for `O=C(O)CC1=C(c2cccs2)CCC1=O`, 105%. As for `COc1cc(Cl)c(C)cc1NC(=O)c1nn(C)c2c1CSc1ccccc1-2`, the figure is 85%; as for `CCCCn1c(SCc2ccccc2C#N)nc2c(sc3ccccc32)c1=O`, 14% (active); as for `CCOc1ccccc1NC(=O)CN1C(=O)C(=O)c2ccccc21`, 115%.

Take `Cc1cccc(-c2nc(SCc3ccc(Br)cc3)n3[nH]c(=O)cc3n2)c1`: the survival is 83%. For the compound `Cc1ccc(CN2C(=O)C(O)(c3c[nH]c4ccccc34)c3cc(Cl)ccc32)cc1` (centres undefined), the survival is -11% (active).

On to `Cc1ccc(CNC(=O)c2cc3c(=O)oc4ccc(C)cc4c3s2)cc1`, for which the survival is 88%. Turning to `CN1CCN(C(=O)/C=C\C(=O)O)CC1`, the survival is 122%. As for `O=C(NC1CCCCCC1)c1cc2c(Cl)nc3ccccc3c2s1`, the figure is 123%; as for `COc1cccc(CNC(=O)C2CCN(c3ncccn3)CC2)c1`, 102%; as for `Cc1ccc(CNC(=O)c2cc(-c3ccc(C)cc3)nc3n[nH]c(-c4cccc([N+](=O)[O-])c4)c23)cc1`, 74%.

Consider `CCN1CCN(c2csc3ccc(Br)cc3c2=O)CC1`, for which the survival was 83%. Turning to `CN(Cc1ccccc1)C(=O)C1CCC(CNS(=O)(=O)c2ccc3c(c2)CCCC(=O)N3)CC1` (centres undefined), the survival was 131%.

As for `Cc1ccc(-n2ncc3c(NCCCc4ccccc4)ncnc32)cc1`, the survival was 69%.

Take `Cc1ccccc1CS(=O)(=O)Cc1ccc(C(=O)NCCc2ccc(Cl)cc2)o1`: the survival is 88%. On to `CCOc1cc(C(=O)N2CC(=O)Nc3ccc(F)cc3C2c2ccccc2)cc(OCC)c1OCC` (centres undefined), for which the survival is 75%. Turning to `Cc1cccc(CN2CCC(CNC(=O)c3c(C)oc4ncnc(N5CCCCC5)c34)CC2)c1`, the survival is 98%.

As to `Cc1ccc(-c2nc(S(=O)(=O)c3ccc(C)cc3)c(N3CCCCCC3)o2)cc1`, the survival was 84%. Turning to `O=C(CN1CCCC1)Nc1nc(-c2ccc3c(c2)CCN3C(=O)C2CC2)cs1`, the survival was 116%. As to `CCOC(=O)CNC(=O)CSc1cn(CC(=O)N2CCCCCC2)c2ccccc12`, the survival was 99%.

`COc1ccc(-c2csc3ncnc(Nc4cccc(OC)c4)c23)cc1`: the survival was 73%. As for `Cc1c(Cl)cccc1NC(=O)Nc1ccc2snnc2c1`, the figure is 24% (active); as for `CCOC(=O)c1cccc(NC(=O)C2(S(=O)(=O)c3ccc(C)cc3)CC2)c1`, 84%. To `CCOc1ccc(CNC23CN4CN(CN(C4)C2)C3)cc1` belongs 99%; to `O=C(CSc1nnc(-c2ccccc2F)o1)Nc1cccc(C(F)(F)F)c1`, 60%. As for `CC(=O)c1ccc(S(=O)(=O)N2CCn3cccc3C2c2ccc(F)c(F)c2)cc1` (centres undefined), the figure is 68%. Take `COc1ccc(OC)c(C(=O)CC2(O)C(=O)N(Cc3ccccc3C)c3ccccc32)c1` (centres undefined): the survival was 118%.

Turning to `CCc1ccc(NC(=O)CSc2nc(=O)n(Cc3ccncc3)c3c2CCC3)cc1`, the survival was 80%. Regarding `Fc1ccc(N2CCN(c3ncnc4c3nc3n4CCCCC3)CC2)cc1`, the survival was 55%. Consider `COc1ccc2c(c1)-c1nc(NC(=O)c3cccc(Br)c3)sc1CC2`, for which the survival is 54%. Regarding `COc1ccc2c(Sc3ccccc3)c(C(=O)NCCCN3CCCCC3)[nH]c2c1`, the survival is 73%. To `COc1ccc(-n2cc(C(=O)N(C)c3cc(C)ccc3OC)c3ccccc3c2=O)cc1` belongs 114%; to `COc1ccc(-c2nc3ccccc3o2)cc1NC(=O)c1ccc(-c2ccc(Br)cc2)o1`, 73%; to `O=C(C1CCCCC1)N(Cc1cccnc1)c1nc2ccc(Cl)cc2s1`, 72%. `COCCn1c(=S)[nH]c2ccccc2c1=O`: the survival is 105%. With `CCOc1ccc(C(=O)c2cn(Cc3ccccc3OC)c3cc4c(cc3c2=O)OCCO4)cc1`, the survival was 80%. Turning to `CC(C)(C)C(=O)N1CCCC(c2nc3c(nnn3Cc3ccc(C(C)(C)C)cc3)c(=O)[nH]2)C1` (centres undefined), the survival was 50% (active). To `CC(=O)c1cccc(NC(=O)[C@H](Cc2ccccc2)N2Cc3ccccc3C2=O)c1` belongs 81%. As for `Cc1ccccc1OCCn1c(CCNC(=O)C(C)(C)C)nc2ccccc21`, the figure is 75%; as for `Cn1c(=O)c(=O)n(C)c2cc(NC(=O)c3cccc(F)c3)c(Cl)cc21`, 71%; as for `Cc1nnc(C)c2c(C)n(-c3ccc4c(c3)OCO4)c(C)c12`, 111%. As for `CCC(C)Nc1ncnc2c1cnn2-c1ccc(F)cc1` (centres undefined), the survival was 71%. As for `CC1CCN(c2ccc(-c3nc(-c4ccccc4)no3)cc2[N+](=O)[O-])CC1`, the survival is 112%. To `COc1ccc(OC)c(Nc2ncnc3c2cnn3-c2ccc(C)cc2)c1` belongs 14% (active). Regarding `Cc1ccc(OCC(=O)Nc2nnc(SCc3cc(=O)n4cc(C)ccc4n3)s2)cc1`, the survival was 1% (active). To `CCOCCc1nn2c(=O)cc(COC(=O)Cc3ccccc3)nc2s1` belongs -1% (active); to `Cc1ccc(C)c(N2CCN(S(=O)(=O)c3ccc(F)c(C(=O)Nc4ccc(Cl)cc4Cl)c3)CC2)c1`, 80%. With `Cc1cc(-n2c(C)nc3ccccc3c2=O)ccc1NC(=O)c1ccccc1[N+](=O)[O-]`, the survival is 88%. With `CC(=O)N1c2c(cc(Br)cc2S(=O)(=O)N2CCN(c3cc(C)ccc3C)CC2)CC1C` (centres undefined), the survival was 72%.

In the case of `Cc1ccc(Cn2c(C(=O)O)c(CNC3CCCC3)c3ccc(C)cc32)cc1`, the survival was 83%. As for `CCc1ccc(S(=O)(=O)NCCc2csc3nc(-c4ccccc4)nn23)s1`, the figure is 129%; as for `CCCCC(=O)Nc1ccc(NC(=O)C2CC2)nc1`, 101%. To `CCC(=O)N1CCc2cc(S(=O)(=O)NC(C(=O)NCc3ccccc3Cl)C(C)C)ccc21` (centres undefined) belongs 84%; to `O=C(Nc1ccc(Br)c2cccnc12)c1cccc2ccccc12`, 35%; to `Cc1cccc(-c2nc(CCNC(=O)Cc3ccccc3)cs2)c1`, -1% (active).

For the compound `CC1(C)C(=O)NC(=O)N1CN1C(=O)NC(=O)C1(C)C`, the survival is 111%. Turning to `COc1cc(OC)c(OC)cc1CN1CCc2nc(N3CCN(C)CC3)ncc2C1`, the survival is 82%. Turning to `O=C(Cn1c(=O)n(-c2ccccc2)c(=O)c2sc3ccccc3c21)NC1CCCC1`, the survival is 138%.

With `O=C1CC(c2ccccc2)Cc2[nH]c(=O)c(C(=O)Nc3cccc(Cl)c3)cc21` (centres undefined), the survival is 0% (active). Regarding `COc1ccc(-c2nc(Cn3c(SCc4cccc(Cl)c4)nc4ccncc43)c(C)o2)cc1`, the survival is 132%.

Consider `CCOC(=O)c1c(Nc2ccc(OCC)cc2)nnc(-c2ccccc2)c1-c1ccccc1`, for which the survival was 2% (active). As for `Cc1ccc(S(=O)(=O)c2nc(-c3cccc(C)c3)oc2N2CCN(c3ccccc3)CC2)cc1`, the figure is 117%; as for `Cc1cc(C)cc(Oc2nc3c(C)cccn3c(=O)c2/C=C(\C#N)c2nc3ccccc3[nH]2)c1`, 69%.

As to `CC(=O)Nc1ccc(S(=O)(=O)NCCc2cn3ccsc3n2)cc1`, the survival was 72%. To `Fc1ccc(CSc2nncn3c2cc2occc23)c(Cl)c1` belongs 88%; to `Cc1nc2ccccc2c(=O)n1CC(C)C`, 106%. As for `Cc1ccc(-c2nnc(SCc3ccccc3C)o2)cc1`, the figure is -4% (active); as for `CCC(=O)n1nc(-c2ccc(OC)cc2)nc1SC`, 100%; as for `CN(C)CCCN(C(=O)c1cccs1)c1nc2ccc(F)cc2s1`, 76%.

Consider `COc1cc2c(cc1NS(=O)(=O)c1cccc(C#N)c1)n(C)c(=O)n2C`, for which the survival was 76%. Turning to `Cc1ccc(NC(=O)c2ccc(CN3CC(=O)N4CCCCC4C3=O)cc2)cc1` (centres undefined), the survival was -6% (active).

`CCC(=O)Nc1sc2c(c1C(=O)Nc1ccc(OC)cc1)CCC(C(C)(C)C)C2` (centres undefined): the survival was 2% (active). Turning to `CCn1c2ccccc2c2cc(CN3CCN(Cc4ccccc4F)CC3)ccc21`, the survival is 4% (active). To `COc1ccc(N2CCN(S(=O)(=O)c3ccc(-c4ccno4)cc3OC)CC2)cc1` belongs 1% (active); to `Cc1ccc(NC(=O)c2cc(S(=O)(=O)NCCC3=CCCCC3)ccc2F)cc1F`, 82%. To `Cc1ccc(S(=O)(=O)NCC(c2ccc(N(C)C)cc2)N2CCCC2)cc1` (centres undefined) belongs 88%; to `Cc1ccc(-c2cnc(NCc3c(F)cccc3Cl)n2C)cc1`, -12% (active); to `Cc1nc2nc(NCc3ccc(Cl)cc3)[nH]n2c(=O)c1Cc1ccccc1`, 61%.

For the compound `CC(=O)c1ccc(NC(=O)COCc2cc(-c3ccco3)on2)cc1`, the survival is 129%. As to `CCn1c2c(c(=O)n3ncc(C(=O)Nc4cc(Cl)ccc4OC)c13)CN(Cc1ccc(OC)cc1)CC2`, the survival was 72%.

For `Cc1nnc(N(Cc2ccco2)C(=O)c2cccc(C#N)c2)s1`, the survival is 108%.

Turning to `NS(=O)(=O)c1ccc(Nc2nc3nonc3nc2Nc2ccc(S(N)(=O)=O)cc2)cc1`, the survival is 109%.
